# Test results as given in ChEMBL document CHEMBL3988442, “University of Dundee, Small-Polar-MMV Screening Library” (2021).
# About 13,000 (27%) of roughly 48,000 compounds showed an effect of 50% or more. The list shows a part of the results.
# Test system: Wolbachia pipientis
# Assay: Anti-Wolbachia Cell-Based Screen
# Format: functional
# Design: scale not given: in the data most compounds retested in dose-response had high values
# Conditions: 5 µM
row,SMILES,Percent Effect
1,Cc1noc(C)c1CN1C[C@@H]2OCCN(Cc3cnn(C)c3)[C@@H]2C1,-6.904%
2,Cc1csc(CN2CC[C@H]3C[C@H](c4ccncn4)O[C@@H]3C2)n1,0.9996%
3,CC(C(=O)N(C)C)N1CCCN(C(=O)Oc2ccccc2)CC1 (stereo unspecified),-7.894%
4,COCCN1CCC12CCN(C(=O)Cc1cccs1)C2.O=C(O)C(F)(F)F (stereo unspecified),10.38%
5,O=C(c1cnn2c1OCCC2)N1CCC2(CC1)OCCO2,-3.54%
6,Clc1cc(CN2CCCN3CCCC3C2)c2ncccc2c1 (stereo unspecified),-2.153%
7,COCC(=O)NC[C@H]1C[C@@H]2CCN1C[C@@H]2CN(C)c1ccccc1,-6.027%
8,CC(C)COc1ccc(C2SCC(=O)Nc3c2c(=O)[nH]n3C(C)C)cc1 (stereo unspecified),105.8%
9,COc1ccccc1CC(C)N(C)CCS(C)(=O)=O (stereo unspecified),-4.195%
10,CC[C@H](C)[C@@H](CO)NC(C)Cc1ccc(C)cc1 (stereo partly specified),96.84%
11,CC(=O)N1CCC(CCNC(C)Cc2ccc(F)cc2)CC1 (stereo unspecified),3.455%
12,Cc1ccsc1CN1C[C@@H]2CN(Cc3cccnc3)CCO[C@@H]2C1.O=C(O)C(F)(F)F.O=C(O)C(F)(F)F.O=C(O)C(F)(F)F,13.17%
13,CC(C)NC(=O)[C@@H]1C[C@H]2NCC[C@H]2O1.Cl,109.5%
14,O=C(O)C(F)(F)F.O=C(O)C(F)(F)F.O=C(O)C(F)(F)F.c1cncc(CN2CCN3C[C@H](Oc4cncnc4)C[C@H]3C2)c1,97.08%
15,CC1CN(C)CCN1C(=O)COc1cccc(Oc2ccccn2)c1 (stereo unspecified),82.16%
16,O=C(O)C(F)(F)F.O=C(O)C(F)(F)F.O=C(O)C(F)(F)F.c1cc(CN2CCCC23CCCN(Cc2ccoc2)C3)ccn1 (stereo unspecified),6.786%
17,CN(C)c1ncc2c(n1)C1(CCN(CC3CC3)C1)COC2.O=C(O)C(F)(F)F (stereo unspecified),-11.31%
18,c1ccc(O[C@H]2CC[C@H]3[C@H]2OCCN3Cc2nccs2)nc1,-6.34%
19,CC(=O)N1CC[C@H]2N(C)CC[C@@]2(C(=O)Nc2cccnc2)CC1,115.3%
20,COCc1cncc2c1CCN(Cc1cccnc1)C2,101.9%
21,COCCN1CCO[C@H]2CN(C(=O)c3ccncc3F)C[C@H]21.O=C(O)C(F)(F)F,-13.21%
22,CCn1ncc(CN2CCCC(C(=O)c3ccc(Cl)cc3)C2)c1C (stereo unspecified),-8.229%
23,N#CC1(c2ccccc2)CCN(C(=O)CN2C(=O)CCNC2=O)CC1,-11.36%
24,Cc1ccccc1CC(C)NCc1c(C)nn(C)c1N1CCOCC1.Cl (stereo unspecified),6.405%
25,Cc1nc(CN2CCO[C@H]3[C@@H](OCc4ccccn4)CC[C@@H]32)cs1.O=C(O)C(F)(F)F.O=C(O)C(F)(F)F,8%
26,CCOCC(=O)NC(C)Cc1ccccc1Br (stereo unspecified),-9.65%

row,SMILES,Percent Effect
1,CN1CCCC1c1ccc(N2CCOCC2)cn1 (stereo unspecified),81.49%
2,COCCCN1CCCCC12CC(=O)N(Cc1ccccn1)C2 (stereo unspecified),-0.9294%
3,CNc1nccnc1C1CCN(C(C)C)CC1,92.81%
4,COc1cc(N2CC[C@@H]3OCCN(C)[C@H]3CC2)ncn1,94.65%
5,Cc1cnn(CC(C)NCCc2cccs2)c1 (stereo unspecified),11.98%
6,CCOC(=O)[C@@H]1[C@@H](c2ccccc2)CN2CCN(C(=O)C3CC3)C[C@H]12,90.7%
7,Cn1nc(-c2ccccc2)cc1[C@H]1CN2CC[C@H]1C[C@@H]2CNS(C)(=O)=O,1.19%
8,O=C(O)C(F)(F)F.O=C(O)C(F)(F)F.O=C1CO[C@@H]2CN(CC3CCOCC3)C[C@H]2N1Cc1ccncc1,87.76%
9,CN(C)C(=O)CN1C[C@@H]2CC[C@H](C1)N(Cc1c(Cl)cncc1Cl)C2,-12.98%
10,O=C(O)C(F)(F)F.O=C(O)C(F)(F)F.c1cncc(CO[C@H]2CO[C@@]3(CCN(Cc4ccoc4)C3)C2)c1,-6.874%
11,Cc1cc(CN2CC[C@H]3C(=O)N(c4ccsc4)CCO[C@H]3C2)no1.O=C(O)C(F)(F)F,-15.71%
12,O=C(Cc1ccsc1)N1CCN(CCOc2ccccc2)CC1,-6.082%
13,Cc1nnc([C@H]2CC[C@@H]3[C@@H](CCN3Cc3c(C)noc3C)O2)o1,0.6834%
14,Cc1oc(-c2ccco2)nc1CC(=O)N1CCN(CC(C)O)CC1 (stereo unspecified),16.55%
15,Cc1nc(C(C)C)sc1C(=O)N1CCN(C2CN3CCC2CC3)CC1 (stereo unspecified),76.14%
16,Cc1ccc(CN2CC[C@@H]3[C@@H]2CCN3C(=O)Cc2cccs2)o1.O=C(O)C(F)(F)F,90.39%
17,Cc1cc(NC2CC3(CCN(Cc4ncccc4F)C3)C2)ncn1 (stereo unspecified),100.5%
18,Cc1cc(C)c(CNc2ncnc3ccccc23)c(=O)[nH]1,14.2%
19,CO[C@@H]1CN(Cc2scnc2C)[C@@H]2CCCO[C@@H]21.O=C(O)C(F)(F)F.O=C(O)C(F)(F)F,-11.47%
20,Cc1noc(C)c1C(=O)N1CCOC2(COCCN(C(C)C)C2)C1.O=C(O)C(F)(F)F (stereo unspecified),90.48%
21,Fc1cccc(O[C@@H]2C[C@H]3CN(Cc4ccncc4)CCN3C2)c1.O=C(O)C(F)(F)F.O=C(O)C(F)(F)F.O=C(O)C(F)(F)F,-7.787%
22,CCNC(=O)NC[C@H]1C[C@@H]2CCN1C[C@@H]2c1cc(-c2cccs2)nn1C,-4.515%
23,CC(NC(=O)CN1CCCC1=O)c1ccc(Cl)s1 (stereo unspecified),-9.497%
24,COC[C@]12COC[C@H]1CN(Cc1cccnc1OC)C2,3.857%
25,CC(C)(C)n1cc(C2=CCN(CCc3ccccn3)CC2)cn1,15.47%
26,O=C(O)C(F)(F)F.O=C(O)C(F)(F)F.O=C(O)C(F)(F)F.c1cncc(CN2CCO[C@@H]3CN(Cc4ccoc4)CC[C@@H]3C2)c1,-22.75%

row,SMILES,Percent Effect
1,CC[C@@H]1N(Cc2cccnc2)CCC[C@]12CCC(=O)N2C.O=C(O)C(F)(F)F.O=C(O)C(F)(F)F,114.6%
2,O=C(CCc1ccsc1)N1CCC(C(=O)O)(c2ccccc2)CC1,7.958%
3,Cc1ncc(CN2CCC3(CCCN(CC4CCC4)C3)C2)cn1 (stereo unspecified),97.43%
4,CN(CCc1ccc(F)cc1)Cc1nc2c(cnn2C)c(=O)[nH]1,17.64%
5,CN1C(=O)C2(CCN(Cc3nccn3C)CC2)c2ccccc21.O=C(O)C(F)(F)F,-27.57%
6,Cc1cc(N(C)C)nc(N2CCCC2c2cccnc2)n1 (stereo unspecified),6.252%
7,O=C(O)C(F)(F)F.O=C(O)C(F)(F)F.c1ccc(CN2CCCC3(CCN(CC4CCCO4)CC3)C2)nc1 (stereo unspecified),98.44%
8,Fc1ccc(CN2C[C@@H](OCc3ccccn3)[C@H]3COC[C@H]32)cc1.O=C(O)C(F)(F)F.O=C(O)C(F)(F)F,103%
9,O=C(O)C(F)(F)F.O=C(O)C(F)(F)F.c1ccc(CN2C[C@H]3CCC[C@@]3(COCC3CC3)C2)nc1,8.685%
10,CCN1CCC2(CCC1=O)CN(c1ccnc(SC)n1)CCN2C (stereo unspecified),-2.766%
11,Cn1cc(C(=O)N2CC[C@@H]3[C@@H]2CCN3Cc2ccncc2)cn1.O=C(O)C(F)(F)F.O=C(O)C(F)(F)F,8.346%
12,CCN1CCCC12CCCN(c1ncccn1)C2.O=C(O)C(F)(F)F (stereo unspecified),1.763%
13,Cc1nnc([C@@H]2CC[C@@H]3[C@@H](CCN3Cc3ccccn3)O2)o1.O=C(O)C(F)(F)F.O=C(O)C(F)(F)F,-6.583%
14,Cc1nc(CC(=O)N2CCN(C(C)c3ccccc3F)CC2)cs1 (stereo unspecified),-7.662%
15,Cn1cc(CN2CCC3(CC2)C(=O)Nc2ccccc23)cn1.O=C(O)C(F)(F)F,-7.765%
16,O=C1CSC(c2ccsc2)c2c(n(C3CCOCC3)[nH]c2=O)N1 (stereo unspecified),12.85%
17,CCc1ocnc1C(=O)N1CCC2(CC1)OCC(C)O2 (stereo unspecified),-17.17%
18,COCCO[C@@H]1C[C@H]2CN(C(=O)c3cccnc3)CCN2C1,-1.303%
19,CCCN1C[C@H]2CC[C@@H]1CN(C(=O)Cn1c(C)cc(C)nc1=O)C2,-4.771%
20,CC(C)N1CCC2(CC1)C(=O)N(c1cccnc1)c1c(F)cccc12.Cl,-0.101%
21,Cc1noc(C)c1CN1C[C@H](OCC2CC2)[C@H]2COC[C@H]21.O=C(O)C(F)(F)F,-11.17%
22,CS(=O)(=O)NC1CC2(CCN(CCF)CC2)Oc2ccccc21.O=C(O)C(F)(F)F (stereo unspecified),90.28%
23,O=C(O)C(F)(F)F.O=C(O)C(F)(F)F.O=C1N(c2ccsc2)CCC12CCCN(Cc1ccccn1)C2 (stereo unspecified),2.891%
24,Cc1ccc2c(n1)N(C)CCN(Cc1cnn(C)c1)C2,75.85%
